Where “and” joins values, the source holds several entries; their conditions need not be identical. Equal values may be shown once. Among all 5,500 compounds or so, about 2,000 (36%) were called active. Roughly 18% stayed inconclusive and do not appear here. No stated cut-off is given here; in the data, active means normalized growth mostly below about 0.91 (no sharp cut-off); inconclusive means no clear call, values can overlap the other calls; inactive means mostly above about 0.92. The list shows a part of the results.
Experiment: chemical genetic growth profiling, strain panel (AID 1159580);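 further: tested at 20 µM; growth read once vehicle control cultures reached saturation at 30 °C; 1 = growth at the plate median or of vehicle wells; lower values mean less growth of the strain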
Settings: growth OD
[1] = S. cerevisiae deletion strains, locus YBR229C, strain ROT2, hits give low values
[2] = S. cerevisiae deletion strains, locus YDL101C, strain DUN1, hits give low values
[3] = S. cerevisiae deletion strains, locus YDL134C, strain PPH21, hits give low values
[4] = S. cerevisiae deletion strains, locus YDR150W, strain NUM1, hits give low values
[5] = S. cerevisiae deletion strains, locus YEL061C, strain CIN8, hits give low values
[6] = S. cerevisiae deletion strains, locus YHR030C, strain SLT2, hits give low values
[7] = S. cerevisiae deletion strains, locus YJR043C, strain POL32, hits give low values
[8] = S. cerevisiae deletion strains, locus YJR075W, strain HOC1, hits give low values
[9] = S. cerevisiae deletion strains, locus YKL190W, strain CNB1, hits give low values
[10] = S. cerevisiae deletion strains, locus YLR039C, strain RIC1, hits give low values
[11] = S. cerevisiae deletion strains, locus YLR262C, strain YPT6, hits give low values
[12] = S. cerevisiae deletion strains, locus YMR263W, strain SAP30, hits give low values
[13] = S. cerevisiae deletion strains, locus YMR307W, strain GAS1, hits give low values
[14] = S. cerevisiae deletion strains, locus YNL322C, strain KRE1, hits give low values
[15] = S. cerevisiae deletion strains, locus YOL006C, strain TOP1, hits give low values
[16] = S. cerevisiae deletion strains, locus YPL055C, strain LGE1, hits give low values
[17] = S. cerevisiae strains, strain wild type, hits give low values
[18] = S. cerevisiae deletion strains, locus YAL013W, strain DEP1, hits give low values
[19] = S. cerevisiae deletion strains, locus YGR078C, strain PAC10, hits give low values
[20] = S. cerevisiae deletion strains, locus YHR087W, strain rtc3, hits give low values
[21] = S. cerevisiae deletion strains, locus YJL187C, strain SWE1, hits give low values
[22] = S. cerevisiae deletion strains, locus YLR058C, strain SHM2 (second series), hits give low values
[23] = S. cerevisiae deletion strains, locus YLR085C, strain ARP6, hits give low values
[24] = S. cerevisiae deletion strains, locus YML094W, strain GIM5, hits give low values
[25] = S. cerevisiae deletion strains, locus YMR219W, strain ESC1, hits give low values
[26] = S. cerevisiae deletion strains, locus YNL153C, strain GIM3, hits give low values
[27] = S. cerevisiae deletion strains, locus YNL298W, strain CLA4 (second series), hits give low values
[28] = S. cerevisiae deletion strains, locus YNR030W, strain Alg12, hits give low values
[29] = S. cerevisiae deletion strains, locus YPL241C, strain CIN2, hits give low values
[30] = S. cerevisiae deletion strains, locus YPR135W, strain CTF4, hits give low values

Measured: normalized growth

CCCCC1(COC(=O)CCC(=O)O)C(=O)N(c2ccccc2)N(c2ccccc2)C1=O
inactive: S. cerevisiae deletion strains, locus YBR021W, strain FUR4, hits give low values 1 | [1] 1 | S. cerevisiae deletion strains, locus YCL029C, strain bik1, hits give low values 1.02 | S. cerevisiae deletion strains, locus YDL035C, strain GPR1, hits give low values 1.01 | S. cerevisiae deletion strains, locus YDL074C, strain BRE1, hits give low values 0.993 | [2] 1 | [3] 1.01 | S. cerevisiae deletion strains, locus YDL185W, strain tfp1, hits give low values 1.01 | S. cerevisiae deletion strains, locus YDL192W, strain arf1, hits give low values 1.01 | S. cerevisiae deletion strains, locus YDR101C, strain arx1, hits give low values 1.01 | [4] 0.992 | S. cerevisiae deletion strains, locus YDR162C, strain NBP2, hits give low values 0.995 | S. cerevisiae deletion strains, locus YDR318W, strain mcm21, hits give low values 1 | S. cerevisiae deletion strains, locus YDR388W, hits give low values 1.01 | S. cerevisiae deletion strains, locus YDR502C, strain sam2, hits give low values 1.01 | [5] 1 | S. cerevisiae deletion strains, locus YER110C, hits give low values 1.02 | S. cerevisiae deletion strains, locus YER155C, strain BEM2, hits give low values 1 | S. cerevisiae deletion strains, locus YER167W, strain BCK2, hits give low values 1 | S. cerevisiae deletion strains, locus YGL078C, strain dbp3, hits give low values 0.996 | S. cerevisiae deletion strains, locus YGL086W, strain mad1, hits give low values 1 | S. cerevisiae deletion strains, locus YGL248W, strain PDE1, hits give low values 1.01 | S. cerevisiae deletion strains, locus YGR135W, strain pre9, hits give low values 1.02 | S. cerevisiae deletion strains, locus YGR252W, strain gcn5, hits give low values 1.06 | [6] 1 and 1.05 | S. cerevisiae deletion strains, locus YHR079C, strain IRE1 (second series), hits give low values 1.01 | S. cerevisiae deletion strains, locus YHR079C, strain IRE1, hits give low values 1.04 | S. cerevisiae deletion strains, locus YHR094C, strain hxt1, hits give low values 1.01 | S. cerevisiae deletion strains, locus YHR129C, strain ARP1, hits give low values 1 | S. cerevisiae deletion strains, locus YHR200W, strain rpn10, hits give low values 1.01 | S. cerevisiae deletion strains, locus YIL066C, strain RNR3, hits give low values 1.01 | S. cerevisiae deletion strains, locus YIL073C, strain SPO22, hits give low values 1.09 | S. cerevisiae deletion strains, locus YIL125W, strain kgd1, hits give low values 0.991 | S. cerevisiae deletion strains, locus YIR030C, strain dcg1, hits give low values 1.01 | S. cerevisiae deletion strains, locus YJL095W, strain BCK1, hits give low values 1.01 and 1.05 | S. cerevisiae deletion strains, locus YJL134W, strain LCB3, hits give low values 0.996 | S. cerevisiae deletion strains, locus YJL168C, strain set2, hits give low values 1 | S. cerevisiae deletion strains, locus YJL187C, strain SWE1 (second series), hits give low values 1.01 | [7] 0.989 | S. cerevisiae deletion strains, locus YJR066W, strain TOR1, hits give low values 0.967 | [8] 1.01 | S. cerevisiae deletion strains, locus YKL009W, strain mrt4, hits give low values 1.03 | S. cerevisiae deletion strains, locus YKL068W, hits give low values 1 | S. cerevisiae deletion strains, locus YKL085W, strain MDH1 (second series), hits give low values 0.972 | S. cerevisiae deletion strains, locus YKL085W, strain MDH1, hits give low values 0.972 | [9] 0.993 | S. cerevisiae deletion strains, locus YKR001C, strain vps1, hits give low values 1.01 | [10] 0.912 | S. cerevisiae deletion strains, locus YLR058C, strain SHM2, hits give low values 1 | S. cerevisiae deletion strains, locus YLR102C, strain apc9, hits give low values 1 | S. cerevisiae deletion strains, locus YLR113W, strain HOG1, hits give low values 0.952 | [11] 0.913 | S. cerevisiae deletion strains, locus YLR268W, strain sec22, hits give low values 1.02 | S. cerevisiae deletion strains, locus YLR330W, strain CHS5, hits give low values 0.993 | S. cerevisiae deletion strains, locus YLR342W, strain FKS1 (second series), hits give low values 0.993 | S. cerevisiae deletion strains, locus YLR371W, strain rom2, hits give low values 1.01 | S. cerevisiae deletion strains, locus YLR418C, strain cdc73, hits give low values 1.03 | S. cerevisiae deletion strains, locus YML016C, strain PPZ1, hits give low values 1 | S. cerevisiae deletion strains, locus YML032C, strain rad52, hits give low values 1 | S. cerevisiae deletion strains, locus YML124C, strain tub3, hits give low values 1.01 | S. cerevisiae deletion strains, locus YMR078C, strain ctf18, hits give low values 1 | S. cerevisiae deletion strains, locus YMR223W, strain ubp8, hits give low values 1.01 | [12] 0.998 | [13] 1.05 | S. cerevisiae deletion strains, locus YNL067W, strain RPL9B, hits give low values 0.998 | S. cerevisiae deletion strains, locus YNL128W, strain TEP1, hits give low values 1.02 | S. cerevisiae deletion strains, locus YNL183C, strain NPR1, hits give low values 0.945 | S. cerevisiae deletion strains, locus YNL233W, strain BNI4, hits give low values 1 | S. cerevisiae deletion strains, locus YNL250W, strain rad50, hits give low values 1 | S. cerevisiae deletion strains, locus YNL271C, strain bni1, hits give low values 1.01 | S. cerevisiae deletion strains, locus YNL298W, strain CLA4, hits give low values 1.01 | S. cerevisiae deletion strains, locus YNL307C, strain MCK1, hits give low values 1.02 | [14] 0.997 | S. cerevisiae deletion strains, locus YNR052C, strain pop2, hits give low values 1.01 | [15] 0.991 | S. cerevisiae deletion strains, locus YOL012C, strain htz1 1.51 | S. cerevisiae deletion strains, locus YOL147C, strain pex11, hits give low values 1.01 | S. cerevisiae deletion strains, locus YOR061W, strain CKA2, hits give low values 1 | S. cerevisiae deletion strains, locus YOR069W, strain VPS5, hits give low values 1 | S. cerevisiae deletion strains, locus YOR136W, strain idh2, hits give low values 1.02 | S. cerevisiae deletion strains, locus YOR144C, strain elg1, hits give low values 1.01 | S. cerevisiae deletion strains, locus YOR184W, strain ser1, hits give low values 1.02 | S. cerevisiae deletion strains, locus YOR231W, strain MKK1, hits give low values 1.02 | S. cerevisiae deletion strains, locus YOR316C, strain cot1, hits give low values 1.02 | [16] 0.989 | S. cerevisiae deletion strains, locus YPL256C, strain CLN2, hits give low values 1.02 | S. cerevisiae deletion strains, locus YPR119W, strain clb2, hits give low values 1.01 | S. cerevisiae deletion strains, locus YPR141C, strain kar3, hits give low values 1 | S. cerevisiae deletion strains, locus YPR163C, strain tif3, hits give low values 1.02 | S. cerevisiae deletion strains, locus YPR167C, strain met16, hits give low values 1.01 | S. cerevisiae deletion strains, strain wtn01, hits give low values 1.02 | [17] 0.995

CCSc1sc(C(=O)OC)c(-c2ccc(Cl)cc2)c1C#N
inactive: [18] 1.01 | [1] 0.985 | [2] 1.02 | [3] 0.964 | [4] 1.06 | [5] 0.917 | [19] 0.995 | S. cerevisiae deletion strains, locus YGR229C, strain SMI1, hits give low values 0.989 | [6] 0.989 | [20] 1 | [21] 0.983 | [7] 1.05 | [8] 0.968 | [9] 0.99 | [10] 1.01 | [22] 0.986 | [23] 0.817 | [11] 0.999 | [24] 0.946 | [25] 0.992 | [12] 1.07 | [13] 0.972 | [26] 0.994 | [27] 0.94 | [14] 0.99 | [28] 0.954 | [16] 1.08 | [29] 0.96 | [30] 1.01

COC(=O)c1ccc(-c2ccc(Cl)cc2)s1
inactive: [2] 0.906 | [4] 0.893 | [21] 0.961 | [7] 0.927 | [24] 0.871 | [12] 0.893 | [16] 1.08 | [17] 0.928
active: [18] 0.898 | [1] 0.901 | S. cerevisiae deletion strains, locus YCL061C, strain MRC1, hits give low values 0.858 | [5] 0.87 | [19] 0.914 | [6] 0.587 | [20] 0.909 | [8] 0.88 | [9] 0.913 | [10] 0.497 | [22] 0.907 | [23] 0.577 | [11] 0.435 | [25] 0.908 | [13] 0.629 | [26] 0.872 | [27] 0.79 | [14] 0.92 | [28] 0.869 | [15] 0.637 | [29] 0.83 | [30] 0.597
